Among the data in PubChem BioAssay (Tox21) are Potency and outcome values, retold here.

Values joined by “and” are separate entries in the source; they are usually repeats but may differ in a detail not shown here. Identical values can stand only once. Inconclusive results are not listed. Active and inactive are the calls of the source. Unless noted, calls come from the whole dose curve; as a rule, active = well fitted curve in the direction sought with a large enough effect in the repeat runs; inconclusive = weak or mixed curves; inactive = no such curve, though single readings can be large; an effect the other way counts as inactive or inconclusive.

Assay [1] in a line: qHTS assay for small molecules that induce genotoxicity in human embryonic kidney cells expressing luciferase-tagged ATAD5 (AID 651632). Note: nearly all actives have a fitted effect of over 15% in size. Summed up: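 A rise in luciferase signal from ATAD5-tagged HEK293T cells marks genetic stress. Cells were exposed to compounds for 16 hr at 37C, 5% CO2, then luciferase was quantified after a 30 min room-temperature incubation with Amplite.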

The nature of assay [2]: qHTS assay for small molecule agonists of the p53 signaling pathway - cell viability (AID 651633; calls by dose curve; note: nearly all actives have a fitted effect of over 30% in size; note: potency is the fitted concentration of half-maximal effect). The procedure, abridged:
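Viability counter-read: CellTiter-Glo luminescence (30 min, room temperature) in the same p53RE-bla plates. These plates had been exposed to compounds for 16 h at 37 C.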
A general note: In qHTS, concentration-response curves come from the screen itself.

Assay [3] is described as follows: qHTS assay for small molecules that induce genotoxicity in human embryonic kidney cells expressing luciferase-tagged ATAD5 - cell viability (AID 651634; calls by dose curve; note: nearly all actives have a fitted effect of over 25% in size; note: potency is the fitted concentration of half-maximal effect). The procedure, abridged: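 Cytotoxicity counter-readout: after 15.5 hr compound treatment at 37C, live-cell protease activity in ATAD5-luciferase HEK293T cells measured by CellTiter-Fluor fluorescence, 30 min development at 37C.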

Assay [4] can be described thus: qHTS assay for small molecule disruptors of the mitochondrial membrane potential - cell viability (AID 720634; calls by dose curve; note: nearly all actives have a fitted effect of over 20% in size; note: potency is the fitted concentration of half-maximal effect). Summed up:
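Cytotoxicity was quantified from ATP content by CellTiter-Glo luminescence in the same wells as the MMP dye read-out. HepG2 (2,000 cells/well) were plated overnight and exposed to compounds for 1 hr at 37 C.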

Assay [5] in a line: qHTS assay for small molecule disruptors of the mitochondrial membrane potential (AID 720635). Note: potency is the fitted concentration of half-maximal effect. Summed up: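 Mitochondrial membrane potential tracked with Mito-MPS dye, red aggregates (ex 540/em 590 nm) against green monomers (ex 490/em 535 nm). Compound treatment 1 hr at 37C, dye 30 min in HepG2.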
Assay [6] in a line: qHTS assay to test for compound auto fluorescence at 590 nm (red) in HepG2 cells (AID 720674). Summed up: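 1 hr compound incubation on HepG2 cells, 37 C, 5% CO2; plate read ex 540 nm / em 590 nm; intensities reported as Rose Bengal sodium equivalents.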
Assay [7] can be described thus: qHTS assay to test for compound auto fluorescence at 535 nm (green) in HepG2 cells (AID 720675).
The nature of assay [8]: qHTS assay to test for compound auto fluorescence at 460 nm (blue) in HEK293 cells (AID 720678). The procedure, abridged:
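HEK293 cells (2,000 per well, medium with 10% dialyzed FBS) attached for 4-5 hr at 37C, then received compound and stood overnight at 37C, 5% CO2. Blue fluorescence was read at Ex/Em 405/460 nm and expressed relative to triamterene.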

The nature of assay [9]: qHTS assay to test for compound auto fluorescence at 590 nm (red) in HEK293 cells (AID 720679). The procedure, abridged: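 HEK293 cells (2,000/well, medium with 10% dialyzed FBS) attached for 4-5 hr at 37C, received 23 nL compound and were incubated overnight at 37C, 5% CO2. Red fluorescence was then read at 540/590nm Ex/Em, referenced to Rose Bengal sodium.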
Assay [10] is described as follows: qHTS assay to test for compound auto fluorescence at 535 nm (green) in HEK293 cells (AID 720680).
Assay [11] can be described thus: qHTS assay to test for compound auto fluorescence at 460 nm (blue) in HEK293 cell free culture (AID 720681). Summed up: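 Blue fluorescence (Ex 405/Em 460 nm, triamterene-equivalent) was read immediately after pin transfer of compound or DMSO into medium (DMEM, 10% FBS) without cells.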
Assay [12] can be described thus: qHTS assay to test for compound auto fluorescence at 535 nm (green) in HEK293 cell free culture (AID 720682). Summed up:
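Using fluorescein as calibrant, autofluorescence was quantified at 485/535 nm in cell-free DMEM containing 10% FBS after pintool addition of compound or vehicle.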

A short description of assay [13]: qHTS assay to test for compound auto fluorescence at 590 nm (red) in HEK293 cell free culture (AID 720683). The procedure, abridged: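 Red-channel autofluorescence of compounds in culture medium (DMEM, 10% FBS), no cells, measured at 540/590 nm. Rose Bengal sodium is the reference fluorophore for equivalence.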
Assay [14] is described as follows: qHTS assay to test for compound auto fluorescence at 590 nm (red) in HepG2 cell free culture (AID 720684). Summed up: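 Cell-free; medium MEM + 10% FBS; compound or DMSO added by pintool; read Ex 540/Em 590 nm; Rose Bengal sodium as red reference fluorophore.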
Assay [15] in a line: qHTS assay to test for compound auto fluorescence at 460 nm (blue) in HepG2 cell free culture (AID 720685). Summed up:
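Cell-free plates of MEM plus 10% FBS received 23 nL compound or DMSO vehicle; blue-channel (405/460 nm) intensity scored against triamterene as reference fluorophore.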

Assay [16] is described as follows: qHTS assay to test for compound auto fluorescence at 535 nm (green) in HepG2 cell free culture (AID 720686).
A short description of assay [17]: qHTS assay to test for compound auto fluorescence at 460 nm (blue) in HepG2 cells (AID 720687). Summed up:
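Blue-channel autofluorescence (Ex/Em 405/460 nm, triamterene-equivalent) was measured after 1 hr compound exposure at 37 C, 5% CO2. Cells were HepG2, plated overnight at 37 C in MEM plus 10% FBS.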

A short description of assay [18]: qHTS assay for small molecule agonists of the p53 signaling pathway (AID 651631; calls by dose curve; note: nearly all actives have a fitted effect of over 15% in size). Summed up: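 Stably transfected HCT-116 cells (beta-lactamase behind p53 response elements) get compounds after a 5 h settling period; 16 h later at 37 °C, FRET substrate is loaded and fluorescence read after 2 h.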
Assay [19] has as its target Glucocorticoid receptor (Homo sapiens) (UniProt P04150). The assay is described as follows: qHTS assay to identify small molecule agonists of the glucocorticoid receptor (GR) signaling pathway (AID 720691; active = well fitted activation curve with a large enough effect in the signal ratio in the repeat runs, not every such curve was filed as active; the % refers to the signal ratio). The procedure, abridged: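 Agonist-mode qHTS in HeLa cells stably expressing a glucocorticoid-response-element beta-lactamase reporter. Fluorescence intensity read with FRET substrate (2 h, room temperature) after 18 h compound treatment at 37 C.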

For assay [20] the target is unchanged. Nature of the assay: qHTS assay to identify small molecule antagonists of the glucocorticoid receptor (GR) signaling pathway (AID 720692; active = well fitted inhibition curve with a large enough effect in the signal ratio in the repeat runs, not every such curve was filed as active; the % refers to the signal ratio). The procedure, abridged: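 Inhibition of dexamethasone-driven (5 nM final) beta-lactamase expression was measured in GRE-reporter HeLa cells over 18 h at 37C. Fluorescence was read after 2 h with the B/G FRET substrate at room temperature.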

Chain of Glucocorticoid receptor (Homo sapiens) (P04150 whole entry, looked up): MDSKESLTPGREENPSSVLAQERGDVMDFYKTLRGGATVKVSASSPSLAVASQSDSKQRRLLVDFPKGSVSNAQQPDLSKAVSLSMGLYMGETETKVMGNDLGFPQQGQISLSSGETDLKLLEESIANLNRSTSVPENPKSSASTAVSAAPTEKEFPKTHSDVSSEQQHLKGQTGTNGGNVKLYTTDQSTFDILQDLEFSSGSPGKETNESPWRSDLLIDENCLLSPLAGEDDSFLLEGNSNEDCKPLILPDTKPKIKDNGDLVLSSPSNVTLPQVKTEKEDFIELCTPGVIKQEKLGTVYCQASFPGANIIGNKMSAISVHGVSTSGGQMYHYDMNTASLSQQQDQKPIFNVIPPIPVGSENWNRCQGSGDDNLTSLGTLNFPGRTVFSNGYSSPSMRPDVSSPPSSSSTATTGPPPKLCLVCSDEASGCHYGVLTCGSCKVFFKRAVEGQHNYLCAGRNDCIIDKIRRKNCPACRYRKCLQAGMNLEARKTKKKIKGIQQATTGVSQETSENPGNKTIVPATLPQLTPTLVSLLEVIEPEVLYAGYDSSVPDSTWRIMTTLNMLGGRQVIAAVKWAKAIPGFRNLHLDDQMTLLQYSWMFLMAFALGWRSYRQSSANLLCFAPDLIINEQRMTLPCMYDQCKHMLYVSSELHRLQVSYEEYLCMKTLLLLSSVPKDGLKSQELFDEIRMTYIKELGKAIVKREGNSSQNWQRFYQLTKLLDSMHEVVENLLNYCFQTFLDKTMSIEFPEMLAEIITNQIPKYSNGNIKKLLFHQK

On to `CNC(=O)CSP(=S)(OC)OC`, for which the Potency entry in assay [1], in assay [2], in assay [3], in assay [4], in assay [5] and in assay [8] was “inactive” in each case. Moreover, the Potency result in assay [11], in assay [15] and in assay [17] was “inactive” throughout. The call in assay [6], in [7], in assay [9], in [10], in [12] and in [13] was inactive. Further, the outcome in assay [14] and in [16] was inactive.

For the compound `O=NN1CCOCC1`, the Potency entry in assay [18], in assay [1], in assay [2], in [3], in assay [4] and in [5] was “inactive” throughout. Moreover, the Potency result in assay [8], in [11], in assay [15], in assay [17] and in [20] was “inactive” in each case. The call in assay [6], in assay [7], in assay [9], in [10], in assay [12] and in [13] was inactive. In addition, the outcome in [14] and in assay [19] was inactive.

On to `COP(=O)(NC(C)=O)SC` (stereo unspecified), for which the Potency result in [18], in assay [1], in assay [2], in assay [3], in [4] and in [8] was “inactive” each time. Also, the Potency entry in [11], in assay [15], in assay [17] and in assay [20] was “inactive” in each case. In addition, the outcome in assay [6], in assay [7], in assay [9], in [10], in [12] and in [13] was inactive. In addition, the outcome in assay [14], in assay [16] and in [19] was inactive.

Turning to `CS(=O)(=O)NC(=O)c1cc(Oc2ccc(C(F)(F)F)cc2Cl)ccc1[N+](=O)[O-]`, the Potency result in [18], in assay [1], in assay [2], in assay [3], in [8] and in assay [11] was “inactive” each time. For the same compound, the Potency entry in assay [15] and in assay [17] was “inactive” each time. The outcome in assay [6], in [7], in assay [9], in assay [10], in [12] and in [13] was inactive. In addition, the call in assay [14] was inactive.

For the compound `Nc1ccc([N+](=O)[O-])cc1N`, the Potency result in [1], in [2], in [4], in assay [8], in [11] and in assay [15] was “inactive” in each case. The Potency entry in [17] was “inactive”. In addition, the values for the Potency in assay [3] and in assay [5] were 54.4 µM (active) and 30.6 µM (active), respectively. The outcome in [6], in assay [7], in assay [9], in assay [10], in assay [12] and in assay [13] was inactive. Also, the call in assay [14] and in assay [16] was inactive.

Take `CCC[CH2][Sn]([Cl])([CH2]CCC)[CH2]CCC`: the Potency entry in assay [1], in assay [8], in assay [11], in assay [15] and in assay [17] was “inactive” in each case. Moreover, the Potency is 687 nM (active) and 1.22 µM (active) in assay [2]; 612 nM (active) and 3.06 µM (active) in [3]; 1.73 µM (active) and 4.86 µM (active) in assay [4]; 61.3 nM (active) and 122 nM (active) in assay [5]. Further, the outcome in assay [6], in [7], in assay [9], in assay [10], in assay [12] and in [13] was inactive. In addition, the compound was called inactive in assay [14] and in [16].

Regarding `CN(C)c1nc(=O)n(C2CCCCC2)c(=O)n1C`, the Potency entry in [1], in [2], in [3], in assay [4], in assay [5] and in assay [8] was “inactive” throughout. Further, the Potency entry in assay [11], in assay [15] and in [17] was “inactive” in each case. The result in assay [6], in assay [7], in assay [9], in assay [10], in assay [12] and in assay [13] was inactive. For the same compound, the compound was called inactive in [14] and in assay [16].
